Shown are actives, neighbours in structure and some others; about 1.8% of the full set was active somewhere.
DUSP3 inh = inhibitors of human VHR1 phosphatase (DUSP3); P51452; recombinant VHR phosphatase, pNPP absorbance; inhibition, % at 13.3 µM; actives 0.52% (n = 290,000); AID 1654; in the data active means inhibition above about 50%
Target sequence (P51452 whole entry, looked up): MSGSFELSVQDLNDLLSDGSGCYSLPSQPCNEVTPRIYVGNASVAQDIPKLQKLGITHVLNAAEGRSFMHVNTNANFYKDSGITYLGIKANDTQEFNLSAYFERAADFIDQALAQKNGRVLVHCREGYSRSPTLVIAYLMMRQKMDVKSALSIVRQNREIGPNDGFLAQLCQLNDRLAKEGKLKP
RN4220 kill = kills Staphylococcus aureus RN4220; S. aureus RN4220 growth, OD600, 16 h; inhibition, % (no concentration beside the values); actives 0.33% (n = 330,000); in the data active means inhibition above about 85%;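 further: plate controls were untreated cells for no effect and reference antibiotic for full effect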
PfHsp40 yeast = restores yeast growth despite PfHsp40 toxicity. AID 504582. S. cerevisiae expressing PfHsp40, growth rescue, ATP luminescence. actives 0.68% (n = 340,000). growth rescue, % at 12.5 µM; in the data active means growth rescue above about 28%, passing the limit was not always enough;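 further: yeast W303a lacking pdr1 and pdr3 grown in galactose medium; growth measured after three days at 30 °C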
ugtP null kill = growth inhibition of S. aureus ugtP deletion strain. S. aureus RN4220 ugtP deletion, OD600 growth, 16 h. growth inhibition, % (no concentration beside the values). actives 0.54% (n = 330,000). AID 1259309; in the data active means growth inhibition above about 68%;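 further: plate controls were untreated wells for no effect and antibiotic for full effect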
PrPC TRFRET = inhibitors of human cell surface prion protein PrPC; TR-FRET read-out; AID 720596; inhibition, % at 13.8 µM; actives 0.43% (n = 370,000); in the data active means inhibition above about 24%; further: 0% = median of the test wells and 100% = reference compound wells
* hit, by the source's call; nt = not tested or not shown; + = active, no number.

SMILES	DUSP3 inh	RN4220 kill	PfHsp40 yeast	ugtP null kill	PrPC TRFRET
N#CCC(Cc1ccccc1)N1CCN(CCc2ccccc2)CCC1=O (stereo not given)	nt	5	nt	4	nt
COc1ccc(C(=O)CC(=O)C(=O)Nc2ccccc2)cc1	-8	-1	57*	-6	0
O=C(COC(=O)Cc1ccccc1)Nc1ccc(SC(F)F)cc1	13	1	-1	-1	-4
CC(Cc1ccccn1)NC(=O)c1ccc(OC2CCN(CCc3ccccc3)CC2)cc1 (stereo not given)	21	1	-2	3	-7
CCCc1nnc(NC(=O)CSc2nc3ccccc3[nH]2)s1	-9	5	-1	7	-6
Cc1cc(C(=O)NNC(=S)NC(=O)/C=C/c2ccccc2Cl)n[nH]1	0	7	56*	-27	-4
CCN1CCN(C(CNS(=O)(=O)c2ccc(C)cc2)c2cccnc2)CC1 (stereo not given)	51*	1	2	5	-7
COc1ccc(OCC(=O)OCC(=O)NC2CCCCC2C)cc1 (stereo not given)	nt	2	0	4	4
Fc1cccc(F)c1C=NNC(=S)Nc1cccnc1	nt	11	nt	16	nt
CC(C)(C)c1cc(-c2nc(N)nc(N)n2)c(O)c(C(C)(C)C)c1	nt	30	225*	83	0
Cc1ccc(CN=C2Nc3ccccc3CS2)cc1	29	41	-1	82*	7
CCC(=O)NC(c1cccs1)c1ccc2cccnc2c1O (stereo not given)	3	9	1	11	20
NC(=Nc1ccc(Br)cc1)c1ccccc1	51*	6	0	12	0
CCOC(=O)c1oc2ccc(CNCCO)c(Cl)c2c1C	33	4	0	17	3
CC(C)C1COC(c2cccc(C3=NC(C(C)C)CO3)c2)=N1 (stereo not given)	nt	4	nt	3	nt
Cc1cc(C(=O)CSc2nncs2)c(C)n1-c1c(C)n(C)n(-c2ccccc2)c1=O	10	2	-2	-3	-7
CC=C(C)C(=O)OC(C)(C)C1Cc2c(ccc3ccc(=O)oc23)O1 (stereo not given)	nt	8	nt	2	nt
Cc1cc(/C=C2\SC(=S)NC2=O)c(C)n1-c1cccc(O)c1	13	23	240*	-15	-3
O=C(Nc1cccc(NC(=O)c2cccc(F)c2)n1)c1cccc(F)c1	10	90*	1	19	-4
CCOc1ccc(CCNC(=O)C2CCCN(S(=O)(=O)N3CCCCC3)C2)cc1OCC (stereo not given)	nt	nt	nt	nt	3
NC(=O)C1CC2(CC(c3cccc(NC(=O)COc4ccc(Cl)cc4)c3)=NO2)CN1C(=O)Cc1ccc([N+](=O)[O-])cc1 (stereo not given)	nt	-2	nt	-20	nt
CC(C)CC(=O)ON=C1C(=O)N(c2ccccc2)c2ccccc21	nt	-1	nt	5	nt
O=c1c2ccccc2oc2ccccc12	nt	nt	nt	nt	10
O=C(Cn1nnc(-c2ccccc2Cl)n1)N/N=C/c1ccc2c(c1)OCO2	17	nt	60*	nt	9
Cn1c(SCC(=O)N2CCc3ccccc3C2)nnc1-c1cccs1	1	3	0	8	-2
SMILES	DUSP3 inh	RN4220 kill	PfHsp40 yeast	ugtP null kill	PrPC TRFRET
CCn1c(C)c(C(C)=O)c(N2CCN(c3cccc(Cl)c3)CC2)nc1=S	-15	-3	1	7	-3
COc1ccc(-c2cc(-c3ccccc3)nc(Cl)n2)cc1OC	51*	11	0	-2	2
COc1ccc(N=N/C(=C\O)C(=O)c2cccs2)cc1	21	5	478*	18	5
Cc1ccccc1C(=O)NNC(=S)NC(=O)c1ccc(Cl)cc1Cl	27	62	395*	39	1
COC(=O)c1cccc(N2CCCC2=O)c1	-3	4	-1	10	2
CCCCCCC(C)(C)c1ccc([C@@H]2C[C@H](O)CC[C@H]2CCCO)c(O)c1	nt	nt	68*	nt	8
CCn1cc(C(=O)O)c(=O)c2cc(F)c(N3CCN(C(=S)NC(=O)c4ccc(F)cc4)CC3)cc21	25	86	1	84	5
CCCC(=O)NC(c1ccccc1OC)c1ccc2cccnc2c1O (stereo not given)	16	14	374*	22	nt
Cc1nc2nc(SCC(=O)NCc3ccco3)nn2c(C)c1Cc1c(F)cccc1Cl	51*	4	-1	5	-3
CC1CCC2[C@@H](C)C(=O)OC3O[C@]4(C)CCC1C32OO4 (stereo not given in full)	nt	2	110*	-3	5
Cc1ccc(NC(=S)NN=C2CCCCc3ccccc32)cc1	nt	94	nt	+	nt
Cc1cc(C)cc(OCC(=O)NN=Cc2cn(C)nc2C)c1	nt	4	nt	9	nt
NC(=NOC(=O)c1cccc(Cl)c1)c1ccncc1	nt	6	nt	-1	nt
O=C(NN=Cc1ccc(N2CCOCC2)o1)c1cccc(C(F)(F)F)c1	nt	1	nt	-1	nt
COc1cccc(-c2coc3c(C)c4oc(=O)c(CCC(=O)O)c(C)c4cc23)c1	nt	100*	-1	100*	-1
Fc1cccc(CCN2CCNCC2CC2CCCCC2)c1 (stereo not given)	nt	-1	nt	3	nt
COc1ccc(-n2c(=S)[nH]c3sc(-c4ccccc4)cc3c2=O)c(OC)c1	-1	-1	-1	6	3
CN1C(=O)C2(N=c3ccccc3=N2)c2ccccc21	10	nt	55*	nt	nt
CC(=O)c1c(N2CCN(c3cccc(Cl)c3)CC2)nc(=S)n(-c2ccccc2)c1C	-4	71	1	83*	6

Screens as filed in PubChem BioAssay.
